# Test results taken from PubChem BioAssay.
# Activity calls are given as the source filed them.
# Experiments:
# [1] = E. coli DRC41 culture turbidity changes, primary screen, E. coli filamentation inducer project, strain DRC41, OD650, 48 h (AID 1152);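 also: E. coli MC1000 strain DRC41 lacking acrAB efflux pump and sulA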; settings: E. coli DRC41 (acrAB sulA), higher = more signal, called active from +8 up or from −8 down
# [2] = small-molecule binders of probe aLefty1, primary screen, biochemical, small-molecule microarray, 635/667 nm fluorescence (AID 1153); settings: higher = more signal;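 also: score merges spot fluorescence with signal-to-noise ratio from the scanned slide images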
# [3] = PSAC antagonists in infected red cells, primary screen, cell-based, P. falciparum Indochina, OD700, 1 h (AID 1154); settings: P. falciparum Indochina infected RBC osmotic lysis, higher = more signal, called active from +8 up or from −8 down
# [4] = PSAC antagonists in infected red cells, primary screen, cell-based, P. falciparum Indochina, OD700, 2 h (AID 1155);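 also: lysis reports solute entry through the parasite surface anion channel PSAC; channel blockers reduce lysis of infected cells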; settings: P. falciparum Indochina infected erythrocytes, osmotic lysis OD700; higher = more signal, called active from +8 up or from −8 down
# [5] = osmotic lysis modulators in infected erythrocytes, primary screen, PSAC antagonist project, cell-based, P. falciparum Indochina, OD700, 3 h (AID 1156); settings: higher = more signal, called active from +8 up or from −8 down
# [6] = PSAC antagonists in infected red cells, primary screen, cell-based, P. falciparum Indochina, OD700, 18 h (AID 1157); settings: P. falciparum Indochina infected erythrocytes, osmotic lysis OD700, 18 h; higher = more signal, called active from +8 up or from −8 down
# [7] = modulators of S6 phosphorylation in cells, primary screen, cell-based, A549, cytoblot, luminescence, serum-stimulated (AID 1158); settings: A549 phospho-S6 cytoblot, 5 h, higher = more signal;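 also: serum-stimulated A549 lung adenocarcinoma cells; signal is phosphorylated S6 detected by cytoblot immunostaining with HRP secondary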
# [8] = target: NADPH oxidase 2 (Homo sapiens) (UniProt P04839); experiment: NOX2-dependent H2O2 signal modulators, primary screen, NOX inhibitor project, cell-based, HEK293-NOX2, PMA-stimulated, Amplex Red fluorescence (AID 1159); settings: 45 min, higher = more signal, called active from +8 up or from −8 down; also: test concentration not given here
# Sequence of NADPH oxidase 2 (Homo sapiens) (P04839 whole entry, looked up): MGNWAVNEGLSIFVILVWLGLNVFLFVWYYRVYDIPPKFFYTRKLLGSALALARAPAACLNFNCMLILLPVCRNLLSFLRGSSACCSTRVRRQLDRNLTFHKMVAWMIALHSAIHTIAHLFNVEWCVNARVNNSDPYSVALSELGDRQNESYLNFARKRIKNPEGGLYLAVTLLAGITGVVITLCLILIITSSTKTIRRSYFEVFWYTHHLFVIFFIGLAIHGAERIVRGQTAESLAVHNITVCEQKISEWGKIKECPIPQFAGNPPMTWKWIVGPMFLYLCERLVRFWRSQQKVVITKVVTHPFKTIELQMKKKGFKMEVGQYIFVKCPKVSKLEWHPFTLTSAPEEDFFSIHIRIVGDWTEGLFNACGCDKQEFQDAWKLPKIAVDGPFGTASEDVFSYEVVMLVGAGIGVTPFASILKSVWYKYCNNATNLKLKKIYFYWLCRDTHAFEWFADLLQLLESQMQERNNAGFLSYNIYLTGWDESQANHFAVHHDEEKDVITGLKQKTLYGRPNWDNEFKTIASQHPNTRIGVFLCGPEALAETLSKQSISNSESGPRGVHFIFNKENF
# [9] = target: NADPH oxidase 4 (Homo sapiens) (UniProt Q9NPH5); experiment: NOX4-dependent H2O2 signal modulators, primary screen, NOX inhibitor project, cell-based, HEK293-NOX4, tetracycline-induced, Amplex Red fluorescence (AID 1160); settings: 45 min, higher = more signal, called active from +8 up or from −8 down
# Sequence of NADPH oxidase 4 (Homo sapiens) (Q9NPH5 whole entry, looked up): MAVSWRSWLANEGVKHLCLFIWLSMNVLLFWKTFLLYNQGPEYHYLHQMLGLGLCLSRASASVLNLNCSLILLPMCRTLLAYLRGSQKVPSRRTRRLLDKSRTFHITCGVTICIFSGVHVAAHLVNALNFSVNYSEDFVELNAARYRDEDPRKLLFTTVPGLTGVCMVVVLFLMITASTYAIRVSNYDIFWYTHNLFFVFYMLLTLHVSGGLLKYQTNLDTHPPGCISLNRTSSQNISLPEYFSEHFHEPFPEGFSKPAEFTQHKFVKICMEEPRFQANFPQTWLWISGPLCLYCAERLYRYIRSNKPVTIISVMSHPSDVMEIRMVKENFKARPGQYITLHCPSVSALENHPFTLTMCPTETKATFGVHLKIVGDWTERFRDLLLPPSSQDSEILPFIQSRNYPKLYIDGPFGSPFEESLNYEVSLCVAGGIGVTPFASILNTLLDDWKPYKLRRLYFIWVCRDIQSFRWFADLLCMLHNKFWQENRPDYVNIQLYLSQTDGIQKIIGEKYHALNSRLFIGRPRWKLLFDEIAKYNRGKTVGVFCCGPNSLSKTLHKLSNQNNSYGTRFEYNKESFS
# [10] = target: NADPH oxidase 5 (Homo sapiens) (UniProt Q96PH1); experiment: NOX5-dependent H2O2 signal modulators, primary screen, NOX inhibitor project, cell-based, HEK293-NOX5, Amplex Red fluorescence (AID 1161); settings: HEK293-NOX5, ionomycin, 45 min, higher = more signal
# Sequence of NADPH oxidase 5 (Homo sapiens) (Q96PH1 whole entry, looked up): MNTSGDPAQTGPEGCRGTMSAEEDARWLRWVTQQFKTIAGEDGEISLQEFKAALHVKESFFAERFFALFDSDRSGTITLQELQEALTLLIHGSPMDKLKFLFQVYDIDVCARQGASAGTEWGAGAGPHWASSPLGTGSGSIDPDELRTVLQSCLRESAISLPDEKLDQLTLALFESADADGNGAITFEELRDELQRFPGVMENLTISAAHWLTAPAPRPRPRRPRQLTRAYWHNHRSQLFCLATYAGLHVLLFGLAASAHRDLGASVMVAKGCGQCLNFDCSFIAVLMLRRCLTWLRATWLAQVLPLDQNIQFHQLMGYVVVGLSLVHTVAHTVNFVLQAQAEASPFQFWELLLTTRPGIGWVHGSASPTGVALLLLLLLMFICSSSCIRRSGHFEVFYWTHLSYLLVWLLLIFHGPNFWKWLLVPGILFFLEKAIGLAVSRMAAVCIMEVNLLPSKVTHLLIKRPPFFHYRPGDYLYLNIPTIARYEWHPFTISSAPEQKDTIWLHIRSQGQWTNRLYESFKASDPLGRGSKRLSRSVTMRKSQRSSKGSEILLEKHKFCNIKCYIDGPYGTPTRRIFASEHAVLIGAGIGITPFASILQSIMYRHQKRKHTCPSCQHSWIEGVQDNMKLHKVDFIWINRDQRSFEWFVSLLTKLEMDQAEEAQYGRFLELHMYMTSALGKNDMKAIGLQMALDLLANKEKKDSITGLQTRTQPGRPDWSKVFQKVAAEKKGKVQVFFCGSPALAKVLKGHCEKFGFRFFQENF
# [11] = A549 cell viability effects, profiling panel, calcein-AM fluorescence, 48 h, basal (AID 1162); settings: higher = more signal; also: test concentration not given here
# [12] = adipocyte viability effects, profiling panel, cell-based, 3T3-L1 adipocytes, calcein-AM fluorescence, 48 h, basal (AID 1163); settings: 3T3-L1 adipocytes viability, higher = more signal; also: test concentration not given here
# [13] = HepG2 cell viability effects, profiling panel, calcein-AM fluorescence, 48 h, basal (AID 1164); settings: higher = more signal; also: test concentration not given here
# [14] = MM1S cell viability effects, profiling panel, calcein-AM fluorescence, 48 h, basal (AID 1165); settings: higher = more signal;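 also: viability of MM1S multiple myeloma cells under basal unstimulated conditions; test concentration not given here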
# [15] = basal RPMI8226 viability, no added stimulus, profiling panel, cell-based, calcein-AM fluorescence, 48 h, PK04 Diversity Set (AID 1166); settings: RPMI8226 myeloma viability, higher = more signal;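 also: cells grown under basal conditions without added stimulus; test concentration not given here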
# [16] = basal HepG2 mitochondrial membrane potential changes, profiling panel, cell-based, JC-1 fluorescence, 24 h, 100 nL compound (AID 1167); settings: higher = more signal; also: test concentration not given here
# [17] = basal 3T3-L1 adipocyte mitochondrial potential changes, profiling panel, cell-based, JC-1 fluorescence, 3T3-L1 adipocytes, 24 h, 100 nL compound (AID 1168); settings: JC-1 mitochondrial fluorescence, higher = more signal, called active from +8 up or from −8 down; also: test concentration not given here
# [18] = basal RPMI8226 mitochondrial membrane potential changes, profiling panel, cell-based, JC-1 fluorescence, 24 h, 100 nL compound (AID 1169); settings: RPMI8226 myeloma, JC-1 mitochondrial potential fluorescence, higher = more signal; also: test concentration not given here
# [19] = basal MM1S mitochondrial membrane potential changes, profiling panel, cell-based, JC-1 fluorescence, 24 h, 100 nL compound (AID 1170); settings: higher = more signal; also: test concentration not given here
# [20] = A549 lung cancer cell viability effects, profiling panel, resazurin fluorescence, 24 h, PK04 Diversity Set (AID 1171); settings: higher = more signal, called active from +8 up or from −8 down; also: test concentration not given here
SMILES,z-score [1],composite z-score [2],z-score [3],z-score [4],z-score [5],z-score [6],z-score [7],z-score [8],z-score [9],z-score [10],z-score [11],z-score [12],z-score [13],z-score [14],z-score [15],z-score [16],z-score [17],z-score [18],z-score [19],z-score [20]
COC(=O)[C@H](C)NC(=O)[C@@H](C)CO,-0.534 (inactive),0.138,0.295 (inactive),0.451 (inactive),0.372 (inactive),0.665 (inactive),0.656,-0.371 (inactive),-0.71 (inactive),0.468,-0.562,0.945,-0.524,0.363,-1.21,-0.355,-0.0968 (inactive),-0.04,0.384,-0.939 (inactive)
O=C(NN=C1C[C@@H](O)[C@@H](O)[C@@H]2[C@@H]3C(=O)N(c4ccc(F)cc4F)C(=O)[C@@H]3CC[C@@H]12)OCc1ccccc1,0.113 (inactive),0.0536,3.79 (inactive),0.326 (inactive),-0.479 (inactive),0.0094 (inactive),-0.849,1.56 (inactive),0.882 (inactive),0.0449,0.166,-0.902,-0.903,0.655,-0.768,-0.121,1.2 (inactive),-0.353,-0.0309,-0.0526 (inactive)
O=C1[C@H]2[C@H]3[C@H](O)[C@H](O)CC(=NOCc4ccccc4)[C@@H]3CC[C@H]2C(=O)N1C1CCCCC1,-0.501 (inactive),0.056,2.79 (inactive),0.322 (inactive),0.28 (inactive),0.352 (inactive),-0.206,1.56 (inactive),0.568 (inactive),-0.818,-0.128,-1.08,-0.622,-0.615,0.0958,-1.19,-0.652 (inactive),0.886,-0.101,0.36 (inactive)
CN(C)CCCNC(=O)[C@@H]1c2ccccc2C(=O)N(Cc2cc(F)cc(C(F)(F)F)c2)[C@H]1c1ccc(CO)cc1,-0.72 (inactive),-0.0818,1.88 (inactive),0.382 (inactive),2.38 (inactive),0.745 (inactive),0.269,0.547 (inactive),-0.0177 (inactive),-2.19,-0.276,0.239,-0.318,0.137,0.606,1.3,-0.557 (inactive),0.735,-0.195,0.0923 (inactive)
CN1C(=O)C2C=CC(C(O)c3ccc(Br)cc3)N(N(c3ccccc3)c3ccccc3)C2C1=O (stereo not given),-1.19 (inactive),0.446,15.4 (active),3.08 (inactive),0.948 (inactive),1.76 (inactive),-0.0423,1.2 (inactive),0.184 (inactive),0.24,1.78,-0.658,1.37,0.0222,-0.574,0.232,-1.07 (inactive),0.343,-0.654,-0.335 (inactive)
COc1ccc(CCNC(=O)[C@@H]2c3ccccc3C(=O)N(c3ccc(C)cn3)[C@H]2c2ccc(CO)cc2)cc1,0.119 (inactive),-0.06,2.45 (inactive),0.478 (inactive),0.414 (inactive),0.401 (inactive),-0.0568,0.0857 (inactive),-0.882 (inactive),-2.5,-0.174,0.821,-0.513,-0.243,-0.194,-0.814,-0.195 (inactive),0.671,0.634,0.689 (inactive)
CCN(CC)c1ccc(N2CC=CC34O[C@@H]5/C=C\CCC(C)OC(=O)C5[C@H]3C(=O)N(CCCO)[C@@H]4C2=O)cc1 (stereo not given in full),-0.074 (inactive),-0.191,1.43 (inactive),-0.223 (inactive),-0.0086 (inactive),-0.18 (inactive),-0.473,0.056 (inactive),-1.51 (inactive),0.975,0.28,0.782,0.109,1.09,0.264,-0.356,0.0214 (inactive),-0.245,1.18,-0.38 (inactive)
CN1C(=O)C2C(C1=O)C1C=C(CCCO)C2C(c2ccc(CN3CCCC3)cc2)N1C (stereo not given),-0.204 (inactive),0.0811,1.51 (inactive),0.621 (inactive),0.914 (inactive),0.378 (inactive),0.318,-2.14 (inactive),-1.25 (inactive),-0.91,-0.259,0.617,-0.94,0.312,-1.55,0.48,-0.319 (inactive),-0.667,0.287,-1.1 (inactive)
CC(C)[Si]1(C(C)C)O[C@@H](c2ccccc2)c2cc(C3CC3)nc(-c3ccccc3)c21,-1.02 (inactive),-0.108,1.27 (inactive),0.389 (inactive),-0.0854 (inactive),-0.0349 (inactive),0.19,-0.305 (inactive),0.504 (inactive),0.0972,-0.447,-0.483,-0.244,-2.2,-1.35,-1.8,-0.092 (inactive),-0.781,-0.192,1.44 (inactive)
